Measured values from PubChem BioAssay AID1159580 (chemical genetic matrix, 2015).
In all, about 5,500 compounds went through this assay and about 2,000 (36%) were called active. Roughly 18% stayed inconclusive and do not appear here. No stated cut-off is given here; in the data, active means normalized growth mostly below about 0.91 (no sharp cut-off); inconclusive means no clear call, values can overlap the other calls; inactive means mostly above about 0.92. This is one part of the list.

Test: chemical genetic growth profiling, strain panel (AID 1159580);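 further: tested at 20 µM; growth read once vehicle control cultures reached saturation at 30 °C; 1 = growth at the plate median or of vehicle wells; lower values mean less growth of the strain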
Conditions: S. cerevisiae deletion strains, growth OD

Measured: normalized growth

Cc1c2ccncc2c(C)c2c1[nH]c1ccccc12
active: locus YAL040C, strain CLN3, hits give low values 0.101 | locus YCL061C, strain MRC1 (second series), hits give low values 0.0557 | locus YDR150W, strain NUM1, hits give low values 0.13 | locus YDR363W, strain ESC2, hits give low values 0.153 | locus YER002W, strain NOP16, hits give low values 0.0868 | locus YGR078C, strain PAC10, hits give low values 0.0788 | locus YMR263W, strain SAP30, hits give low values 0.362 | locus YNL128W, strain TEP1, hits give low values 0.083 | locus YNL153C, strain GIM3, hits give low values 0.0799 | locus YNL175C, strain NOP13, hits give low values 0.0703 | locus YNL197C, strain WHI3, hits give low values 0.0671 | locus YNL224C, strain SQS1, hits give low values 0.0631 | locus YOR083W, strain WHI5 (second series), hits give low values 0.079 | locus YPL055C, strain LGE1, hits give low values 0.101
